GalR3 antag: antagonists of human GalR3. inhibition, % at 3 µM. HEK293 GalR3-CNG cAMP membrane potential fluorescence; galR3 body fused to GalR1 C-terminus. hit rate 0.44% among 360,000. O60755;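 active means inhibition above the screen-wide average plus 3 SD, cut at about 13% in these data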;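 further: forskolin and galanin both at EC90 stimulate the cells; cAMP rise reported by CNG channel membrane potential dye signal; 0% = forskolin plus galanin with DMSO and 100% = forskolin alone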
Target sequence (O60755 1-299 limits assumed): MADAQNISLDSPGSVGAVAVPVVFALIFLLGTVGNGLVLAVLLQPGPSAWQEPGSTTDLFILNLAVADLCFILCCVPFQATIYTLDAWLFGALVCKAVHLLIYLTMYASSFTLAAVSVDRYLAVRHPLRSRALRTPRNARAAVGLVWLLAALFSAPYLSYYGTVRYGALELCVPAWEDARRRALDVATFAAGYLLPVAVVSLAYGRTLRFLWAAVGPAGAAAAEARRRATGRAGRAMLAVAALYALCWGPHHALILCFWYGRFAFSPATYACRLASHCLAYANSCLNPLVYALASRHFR
GAA850 FXN act: activators of GAA850 frataxin (FXN) promoter; HEK293 lucGAA850 FXN promoter luciferase reporter, 24 h; percent of 10 µM SAHA response; activation, % at 6 µM; hit rate 0.56% among 360,000;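 active means activation above the average of all compounds screened plus 3 SD, cutoff fixed separately per campaign, cut at about 7.5% in these data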;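 further: 0% = DMSO wells and 100% = 10 µM SAHA wells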
HIF act: HIF pathway transcriptional activation. U2OS HRE-luciferase reporter, luminescence; normalized: DMSO 0%, desferrioxamine 100%. activation, % at 7.5 µM (by protocol). hit rate 0.32% among 300,000;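 active means mean activation of at least 10% of the iron chelator positive control signal, with at least half of replicates also reaching 10%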
SMARCA2 activ: increases SMARCA2 function in MMTV reporter cells; activation, % at 9.1 µM; MG213 cells, MMTV-luciferase reporter, dexamethasone, overnight; hit rate 1% among 370,000; AID 652017; in the data active means activation above about 7.8%;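 further: 0% = vehicle wells and 100% = reference activator wells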
Hsp70 act: Hsp70 transcriptional activation, primary screen. HeLa Hsp70 promoter luciferase reporter, luminescence; scaled: vehicle 0, proteasome-inhibitor control 100%. activation, % at 10 µM. hit rate 0.04% among 200,000. AID 1203;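 active means activation above the mean across all tested compounds plus 3 SD, cutoff set per campaign, cut at about 5.5% in these data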;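 further: 100% = MG132 at 30 µM as the positive control and 0% = DMSO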
GalR3 antag conf: confirmation of human galanin receptor 3 antagonists; shares compounds with GalR3 antag; HEK293 GalR3 CNG cAMP biosensor, membrane potential fluorescence; galR3 fused to GalR1 carboxy tail; challenged with forskolin and galanin at EC90; inhibition, % at 3 µM; hit rate 59% among 1,600;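 active means inhibition above the primary screen's cutoff, the mean inhibition of all screened compounds plus 3 SD, cut at about 13% in these data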;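 further: 0% = forskolin plus galanin and 100% = forskolin alone with DMSO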
CNG parental: acts as nonspecific agonist in parental HEK-CNG cells; HEK293-CNG parental cells, cAMP membrane potential fluorescence; normalised: DMSO wells 0%, forskolin wells 100%; shares compounds with GalR3 antag; AID 652268; activation, % at 3 µM; hit rate 10% among 1,600; in the data active means activation above about 1.3%
* marks the source's active call; other numbers are inactive results; nt = no result shown. A selection: hits, their analogues and other compounds. The true share with any hit is near 2.2%.

SMILES	GalR3 antag	GAA850 FXN act	HIF act	SMARCA2 activ	Hsp70 act	GalR3 antag conf	CNG parental
O=C(COc1ccc2ccccc2c1)Nc1ccncc1	66*	0	-1	-5	0	73*	0
Cc1cc(O)cc(=O)n1-c1cccc(C(F)(F)F)c1	-6	nt	nt	-4	nt	nt	nt
Cc1ccc(-n2c(SCC(=O)Nc3ccc(S(=O)(=O)Nc4nccs4)cc3)nnc2-c2cccs2)cc1	nt	nt	nt	-1	nt	nt	nt
CC(=O)Nc1ccc(Oc2nc(-c3cccnc3)nc3sc4c(c23)CCCC4)cc1	nt	0	0	nt	nt	nt	nt
COc1ccc(Cc2c(O)nc(SCC(=O)NC34CC5CC(CC(C5)C3)C4)[nH]c2=O)cc1	-3	2	0	4	0	4	0
Cc1ccccc1CCNC(=O)c1ccc(Cl)c(S(=O)(=O)N2CC(C)OC(C)C2)c1 (stereo not given)	107*	-5	nt	-5	nt	92*	0
CC1(CC(=O)N/N=C/c2ccc(-c3ccc(C(=O)O)cc3)o2)OCCO1	5	-3	nt	-1	0	nt	nt
COc1ccc(/C=C/C(=O)O)cc1S(=O)(=O)N1CCc2ccccc2C1	nt	0	0	-1	0	5	0
COc1ccc(/C=C/C(=O)Nc2ccccc2Cl)cc1S(=O)(=O)N1CCOCC1	15*	2	0	0	nt	-4	0
CCC(=O)OCCNc1cc(Sc2nc3ccccc3[nH]2)c2nonc2c1[N+](=O)[O-]	35*	4	nt	-10	0	32*	0
Cc1ccc(S(=O)(=O)NC(=O)COc2ccccc2)cc1	nt	1	nt	-2	0	2	0
Cc1sc(=NC(=O)c2ccco2)n(C)c1-c1ccccc1	-1	5	2	8	0	nt	nt
O=C(Nc1ccccc1NS(=O)(=O)c1ccc(F)cc1)C1CCC1	nt	0	0	0	0	-3	0
COC1=C[C@H](C(=O)NCc2ccc(Br)cc2)C(C)C(c2ccccc2)CC1=O (stereo not given in full)	nt	nt	nt	-2	nt	nt	nt
Oc1ccc2ccccc2c1CN1CCCCC1	14*	-1	nt	-5	nt	17*	0
Cc1cc(S(=O)(=O)c2ccc(Cl)cc2)nc(S(=O)(=O)c2ccc(Cl)cc2)c1C#N	16*	-14	nt	-5	nt	11	0
c1ccc(COc2ccc(OCCCN3CCCCC3)cc2)cc1	-7	3	1	6	0	nt	nt
Cc1cccc(N2CCN(S(=O)(=O)c3cc(-c4cc(C)no4)ccc3C)CC2C)c1 (stereo not given)	52*	-8	1	-2	nt	88*	0
O=S1(=O)CC2c3ccccc3CCN2CN1CCc1ccccc1 (stereo not given)	nt	nt	nt	-3	nt	nt	nt
Nc1cc2ccccc2cc1NS(=O)(=O)N1CCCCC1	-8	nt	nt	-2	nt	nt	nt
CNc1ccccc1C(C)(C)c1cc(-c2ccc(F)cc2)no1	49*	-1	-1	-7	0	69*	0
Clc1cccc(CNCCNCc2cccc(Cl)c2)c1	22*	3	0	-1	0	12	2.5*
COc1ccc(S(=O)(=O)N2CCCCCC2)cc1C(=O)Nc1ccc(C(=O)N(C)C)cc1	15*	1	nt	-1	nt	5	0
Cc1cc(C)cc(Nc2c3c(nc4ncnn24)CCC3)c1	13*	1	1	-1	0	-8	1.6*
Cc1ccc(C2(c3ccc(C)cc3)CC2C(=O)Nc2ccc([N+](=O)[O-])cc2O)cc1 (stereo not given)	61*	-12	-2	-8	0	22*	-2
COC(=O)[C@]12C[C@H](CC(=O)NCCCN3CCCC3=O)C(=O)N(Cc3ccc(Cl)cc3Cl)C1=C[C@H](COCc1ccccc1)O[C@@H]2C	nt	nt	nt	-4	nt	nt	nt
Cc1nnc(SCc2nc3scc(-c4ccccc4)c3c(=O)[nH]2)s1	14*	0	0	-5	nt	5	1
Cc1ccc(-c2nc(C3CCCN(S(=O)(=O)c4ccccc4)C3)no2)cc1 (stereo not given)	nt	nt	nt	4	nt	nt	nt
CN(c1ccccc1C(=O)Nc1ccc(S(=O)(=O)N2CCCC2)cc1)S(C)(=O)=O	-5	-2	-1	-4	0	nt	nt
